Measurements published in PubChem BioAssay.
“And” between values parts separate entries of the source, which are not always exact repeats. Identical values can stand only once. The source made the active and inactive calls.

Assays:
Albumin (Bos taurus) = Albumin (Bos taurus) (UniProt P02769); assay: compounds binding labelled BSA control protein – biochemical, small-molecule microarray, Alexa647 label, 635/667 nm fluorescence, artefact control for SMM control protein annotation, profiling panel (AID 1118); settings: BSA-A647 binding, fluorescence 635 nm, higher = more signal;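 also: score merges 667 nm emission intensity and signal-to-noise per printed compound spot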
[1] = probe aXIP binding to arrayed compounds – biochemical, NeuroSMM set, 635/667 nm fluorescence, primary screen (AID 1119); settings: small-molecule microarray, higher = more signal, called active from +8 up or from −8 down;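 also: probe is the protein aXip251-270 applied at 1 µg/mL to compound-printed slides; binding of probe to printed compounds measured as 667 nm fluorescence plus signal to noise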
[2] = probe aNOTCH3 binding on compound microarray – biochemical, small-molecule microarray, 635/667 nm fluorescence, primary screen (AID 1120); settings: higher = more signal;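 also: probe is a biotin-tagged antibody raised against NOTCH3 rather than NOTCH3 protein; score merges spot fluorescence near 667 nm with spot signal to noise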
[3] = probe aNOTCH2 binding on compound microarray – biochemical, small-molecule microarray, 635/667 nm fluorescence, primary screen (AID 1121); settings: higher = more signal;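 also: score merges feature fluorescence read at 667 nm with its signal to noise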
[4] = target: Carbonic anhydrase 2 (Homo sapiens) (UniProt P00918); assay: compounds binding carbonic anhydrase 2 – biochemical, small-molecule microarray, Alexa647-labelled CAII, profiling panel (AID 1122); settings: CAII-A647 binding fluorescence, higher = more signal
[5] = COS7 lysate on small-molecule microarray, probe aHis, 635 nm (AID 1123); settings: COS7 cell lysate, fluorescence, higher = more signal;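 also: z-score combines 667nm fluorescence intensity with signal-to-noise per printed compound spot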
[6] = probe aLAP1 signal on lysate-treated microarray – cell lysate, small-molecule microarray, COS7 lysate, primary screen (AID 1124); settings: probe aLAP1, fluorescence, higher = more signal;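 also: lysate comes from COS7 cells expressing LAP1 and is applied at 0.3 µg/mL; score merges spot fluorescence near 667 nm with signal-to-noise over triplicate slides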
Sam68 (KHDRBS1) = assay: compounds binding KHDRBS1 protein – biochemical, small-molecule microarray, 635 nm fluorescence, primary screen (AID 1125); settings: higher = more signal;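 also: score merges 667 nm channel intensity with signal to noise over triplicate slides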
[7] = tested on: Chordin-like protein 2 (CHRDL2); assay: compounds binding chordin-like 2 – biochemical, small-molecule microarray, 635 nm fluorescence, primary screen (AID 1126); settings: fluorescence 635 nm, higher = more signal;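 also: printed compound slides probed with Chrdl2 protein at 4 µg/mL for 1 h at 4 C; score merges 667 nm emission intensity with signal to noise over three replicate slides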
[8] = target: Concanavalin-A (Canavalia ensiformis) (UniProt P02866); assay: compounds binding concanavalin A lectin – biochemical, small-molecule microarray, Alexa647 label, 635 nm, artefact control for SMM control protein annotation, primary screen (AID 1127); settings: ConA-A647 binding fluorescence, higher = more signal;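 also: z combines 667 nm emission intensity with signal-to-noise across three replicate slides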
[9] = compounds binding Alexa647 anti-His antibody – biochemical, small-molecule microarray, 635 nm fluorescence, artefact control for SMM control protein annotation, primary screen (AID 1128); settings: higher = more signal;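 also: score merges feature fluorescence with signal-to-noise for each printed compound spot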
[10] = tested on: Human papillomavirus type 1a E7 protein (residues 1-88); assay: HPV1a E7 small-molecule binders, primary screen, biochemical, small-molecule microarray, residues 1-88, 635 nm (AID 1129); settings: small-molecule microarray binding, fluorescence 635 nm; higher = more signal
[11] = target: Focal adhesion kinase 1 (Homo sapiens) (UniProt Q05397); assay: PTK2 protein binding on printed compound slides – biochemical, small-molecule microarray, 635/667 nm fluorescence, BSA, DTT, primary screen (AID 1130); settings: 635 nm fluorescence, higher = more signal;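 also: composite of spot emission at 667 nm and signal to noise over triplicate slides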
[12] = tested on: Fibrinogen (Alexa647-labelled); assay: Alexa647-fibrinogen binding to printed small molecules – biochemical, small-molecule microarray, 635/667 nm fluorescence, artefact control for SMM control-protein annotation, profiling panel (AID 1131); settings: fibrinogen-A647 binding fluorescence, higher = more signal;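 also: z-score merges 667 nm fluorescence with per-spot signal-to-noise over triplicate slides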
[13] = target: Follistatin (Homo sapiens) (UniProt P19883); assay: FST protein binding to printed compounds – biochemical, small-molecule microarray, 635/667 nm fluorescence, primary screen (AID 1132); settings: 635 nm fluorescence, higher = more signal
[14] = target: Fibroblast growth factor 2 (Homo sapiens) (UniProt P09038); assay: basic fibroblast growth factor binding to printed compounds – biochemical, small-molecule microarray, 635/667 nm fluorescence, primary screen (AID 1133); settings: FGF2, fluorescence 635/667, higher = more signal
[15] = JC-1 mitochondrial potential readout, lung cancer cells – cell-based, A549, JC-1 fluorescence, basal, 24 h, 100 nL, profiling panel (AID 1138); settings: higher = more signal;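 also: A549 lung adenocarcinoma cells under basal conditions with no added stimulus; test concentration not given here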
Lefty1 = Lefty1 protein binding to printed compounds – biochemical, small-molecule microarray, 635/667 nm fluorescence, primary screen (AID 1139); settings: fluorescence 635/667, higher = more signal
[16] = tested on: wheat germ agglutinin (Triticum aestivum), Alexa647-labelled; assay: Alexa647-WGA lectin binding to printed small molecules – biochemical, small-molecule microarray, 635/667 nm fluorescence, artefact control for SMM control-protein annotation, profiling panel (AID 1140); settings: WGA-A647 binding, 635 nm fluorescence, higher = more signal;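 also: score merges 667 nm feature emission with signal to noise over triplicate slides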
[17] = target: Luciferin 4-monooxygenase (Photinus pyralis) (UniProt P08659); assay: inhibition of purified Photinus pyralis luciferase – biochemical, luminescence, purified enzyme, 2006 set, primary screen (AID 1141); settings: purified firefly luciferase, SteadyGlo luminescence, 30 min; higher = more signal, called active from +8 up or from −8 down;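 also: cell-free assay with purified firefly luciferase at 100 ng per well in PBS; test concentration not given here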
Chain of Luciferin 4-monooxygenase (Photinus pyralis) (P08659 whole entry, looked up): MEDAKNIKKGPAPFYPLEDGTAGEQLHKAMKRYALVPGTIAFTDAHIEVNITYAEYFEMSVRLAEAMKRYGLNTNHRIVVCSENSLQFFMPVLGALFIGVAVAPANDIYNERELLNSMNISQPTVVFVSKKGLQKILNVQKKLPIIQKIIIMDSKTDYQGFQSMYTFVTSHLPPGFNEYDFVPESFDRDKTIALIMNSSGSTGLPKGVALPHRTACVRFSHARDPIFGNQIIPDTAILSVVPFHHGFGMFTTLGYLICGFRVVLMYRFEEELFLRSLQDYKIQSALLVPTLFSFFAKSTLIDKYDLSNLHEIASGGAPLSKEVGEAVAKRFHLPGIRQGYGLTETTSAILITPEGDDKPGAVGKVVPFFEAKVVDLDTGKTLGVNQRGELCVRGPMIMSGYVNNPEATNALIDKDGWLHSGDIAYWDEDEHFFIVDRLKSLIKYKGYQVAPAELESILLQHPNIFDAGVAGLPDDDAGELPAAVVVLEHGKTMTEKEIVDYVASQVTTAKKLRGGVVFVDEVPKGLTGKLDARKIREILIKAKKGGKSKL

Chain of Fibroblast growth factor 2 (Homo sapiens) (P09038 whole entry, looked up): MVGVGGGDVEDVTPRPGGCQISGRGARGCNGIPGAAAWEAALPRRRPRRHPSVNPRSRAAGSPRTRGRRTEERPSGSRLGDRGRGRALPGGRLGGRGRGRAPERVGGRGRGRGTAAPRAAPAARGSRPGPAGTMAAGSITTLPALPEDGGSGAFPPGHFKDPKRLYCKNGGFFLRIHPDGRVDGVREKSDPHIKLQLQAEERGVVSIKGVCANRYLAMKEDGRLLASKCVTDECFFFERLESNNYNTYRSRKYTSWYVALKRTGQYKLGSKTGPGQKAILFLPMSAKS
Chain of Follistatin (Homo sapiens) (P19883 whole entry, looked up): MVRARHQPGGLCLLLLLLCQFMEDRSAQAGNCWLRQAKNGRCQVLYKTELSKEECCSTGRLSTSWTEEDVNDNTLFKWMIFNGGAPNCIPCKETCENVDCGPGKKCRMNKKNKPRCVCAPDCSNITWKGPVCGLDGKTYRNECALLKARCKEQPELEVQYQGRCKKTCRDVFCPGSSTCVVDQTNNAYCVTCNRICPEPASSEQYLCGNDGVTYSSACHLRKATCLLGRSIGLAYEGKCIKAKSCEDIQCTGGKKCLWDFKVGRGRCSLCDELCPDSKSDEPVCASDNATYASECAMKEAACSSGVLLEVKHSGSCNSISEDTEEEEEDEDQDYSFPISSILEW
Chain of Focal adhesion kinase 1 (Homo sapiens) (Q05397 whole entry, looked up): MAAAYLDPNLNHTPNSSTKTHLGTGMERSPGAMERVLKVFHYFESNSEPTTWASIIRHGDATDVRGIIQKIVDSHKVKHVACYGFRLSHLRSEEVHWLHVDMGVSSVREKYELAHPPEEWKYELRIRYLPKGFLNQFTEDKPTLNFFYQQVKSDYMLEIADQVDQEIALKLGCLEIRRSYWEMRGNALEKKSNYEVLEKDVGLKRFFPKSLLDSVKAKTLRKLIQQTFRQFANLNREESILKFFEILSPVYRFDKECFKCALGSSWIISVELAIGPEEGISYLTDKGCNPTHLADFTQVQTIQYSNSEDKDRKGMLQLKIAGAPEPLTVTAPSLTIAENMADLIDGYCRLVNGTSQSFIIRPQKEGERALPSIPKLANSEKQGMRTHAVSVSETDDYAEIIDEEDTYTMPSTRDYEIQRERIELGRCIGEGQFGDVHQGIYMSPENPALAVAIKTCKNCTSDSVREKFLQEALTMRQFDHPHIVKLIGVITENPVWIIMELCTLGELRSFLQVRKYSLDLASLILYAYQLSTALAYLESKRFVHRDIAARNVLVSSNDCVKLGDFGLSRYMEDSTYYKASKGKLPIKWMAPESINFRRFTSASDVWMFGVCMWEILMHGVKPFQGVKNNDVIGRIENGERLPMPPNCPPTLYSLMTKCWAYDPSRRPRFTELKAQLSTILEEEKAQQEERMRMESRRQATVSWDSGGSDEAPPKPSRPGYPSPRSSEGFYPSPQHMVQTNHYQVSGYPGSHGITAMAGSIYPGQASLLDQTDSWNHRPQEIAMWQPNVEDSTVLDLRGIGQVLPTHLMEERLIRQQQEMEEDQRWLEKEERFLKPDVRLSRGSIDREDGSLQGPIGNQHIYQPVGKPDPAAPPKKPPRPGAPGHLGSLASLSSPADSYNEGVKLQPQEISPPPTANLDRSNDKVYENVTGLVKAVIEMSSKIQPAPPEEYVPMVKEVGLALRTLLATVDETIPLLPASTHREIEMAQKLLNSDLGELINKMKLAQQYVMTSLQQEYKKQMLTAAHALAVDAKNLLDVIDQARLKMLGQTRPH
Chain of Concanavalin-A (Canavalia ensiformis) (P02866 whole entry, looked up): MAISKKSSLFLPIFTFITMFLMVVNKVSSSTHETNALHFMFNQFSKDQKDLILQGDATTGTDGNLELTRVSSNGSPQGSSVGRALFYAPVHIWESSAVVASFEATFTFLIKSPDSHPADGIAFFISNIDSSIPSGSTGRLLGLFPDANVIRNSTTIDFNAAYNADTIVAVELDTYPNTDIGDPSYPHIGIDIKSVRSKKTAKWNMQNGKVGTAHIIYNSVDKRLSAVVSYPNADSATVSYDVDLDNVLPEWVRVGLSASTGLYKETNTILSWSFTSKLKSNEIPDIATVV
Chain of Albumin (Bos taurus) (P02769 whole entry, looked up): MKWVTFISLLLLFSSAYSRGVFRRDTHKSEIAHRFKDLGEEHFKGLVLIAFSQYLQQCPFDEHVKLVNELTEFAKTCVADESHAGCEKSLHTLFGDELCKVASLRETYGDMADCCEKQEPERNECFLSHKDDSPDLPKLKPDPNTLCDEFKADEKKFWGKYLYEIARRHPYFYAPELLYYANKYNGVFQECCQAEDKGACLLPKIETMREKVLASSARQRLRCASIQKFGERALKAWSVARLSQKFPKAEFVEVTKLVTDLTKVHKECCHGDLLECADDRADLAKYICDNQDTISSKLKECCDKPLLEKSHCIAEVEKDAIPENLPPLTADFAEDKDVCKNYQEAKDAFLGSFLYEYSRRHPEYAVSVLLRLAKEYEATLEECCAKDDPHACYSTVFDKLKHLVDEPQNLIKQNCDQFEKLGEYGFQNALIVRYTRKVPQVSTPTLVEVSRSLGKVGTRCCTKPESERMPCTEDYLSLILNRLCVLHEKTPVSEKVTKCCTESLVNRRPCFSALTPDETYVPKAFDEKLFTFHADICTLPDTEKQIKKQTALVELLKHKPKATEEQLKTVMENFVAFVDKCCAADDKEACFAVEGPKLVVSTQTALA

Row | SMILES | composite z-score (Albumin (Bos taurus)) | composite Z-score [1] | composite z-score [2] | composite z-score [3] | composite z-score [4] | composite z-score [5] | composite z-score [6] | composite z-score (Sam68 (KHDRBS1)) | composite z-score [7] | composite z-score [8] | composite z-score [9] | composite z-score [10] | composite z-score [11] | composite z-score [12] | composite z-score [13] | composite z-score [14] | z-score [15] | composite z-score (Lefty1) | composite z-score [16] | z-score [17]
1 | C=CCN(C(=O)C1N(CCOCCO)C(=O)C2C(C(=O)O)C3C=CC21O3)c1ccc(OC)cc1 (stereo not given) | -0.0638 and -1.17 | -0.598 (inactive) and -0.613 (inactive) | -0.421 and -0.459 | -0.211 and -0.143 | 0.797 and 0.959 | -0.39 and 0.89 | 1.39 and 0.112 | -1.5 and -2.25 | -2.17 and -3.32 | -2.82 and -1.96 | -0.576 and -1.3 | -1.57 and -1.78 | 0.748 and -0.878 | -1.13 and -2.1 | -2.1 and -2.52 | -0.792 and -1.54 | 0.154 and 0.454 | -2.56 and -2.64 | -0.937 and -1.41 | -0.505 (inactive) and -0.392 (inactive)
2 | C=CC[C@@H](O)c1ccc(O)c(F)c1 | 0.27 and 0.242 | 0.276 (inactive) and 0.895 (inactive) | -0.478 and -0.553 | -0.214 and -0.196 | 0.818 and 0.758 | -0.301 and -0.323 | -0.0711 and -0.495 | -0.601 and -0.896 | -1.22 and -1.15 | -1.51 and -1.15 | -1.52 and -0.7 | -0.762 and -1.07 | -0.0427 and -0.9 | -0.755 and -1.22 | -1.12 and -0.0709 | -1.42 and -0.594 | -0.933 and 1.15 | -1.9 and -0.344 | 0.106 and -1.3 | -0.0615 (inactive) and -1.14 (inactive)
3 | C=CCN(CCCC)C(=O)C(c1cccs1)N(CCOCCO)C(=O)/C=C\C(=O)O (stereo not given) | -0.717 and 0.789 | -0.67 (inactive) and -0.0169 (inactive) | -0.362 and -0.189 | -0.14 and -0.115 | 0.916 and 0.734 | 0.0303 and 1.6 | -0.672 and 0.9 | -1.2 and -0.24 | -1.6 and -0.769 | -2.03 and -0.878 | -0.542 and 1.17 | -1.01 and 0.222 | -0.552 and 0.468 | -2.44 and -1.32 | -1.31 and -0.249 | -1.01 and -0.379 | 0.0562 and 0.567 | -0.727 and -0.409 | -0.667 and -0.193 | -0.417 (inactive) and -0.714 (inactive)
4 | CC(CO)N1C(=O)[C@@H]2C3C(=O)OCCC=C[C@H]3OC23C=CCN(C(C)(C)C)C(=O)[C@@H]13 (stereo not given in full) | 0.231 and -0.322 | -0.734 (inactive) and 0.825 (inactive) | -0.34 and 0.037 | -0.211 and -0.14 | 0.863 and 0.837 | -0.329 and 0.395 | 0.241 and 1.27 | -0.349 and 0.36 | -1.5 and -0.54 | -2.13 and -0.887 | -2.03 and 0.11 | -1.08 and -0.0333 | -0.0802 and -0.371 | -1.65 and -0.445 | -1.1 and -0.0304 | -0.325 and -0.263 | -0.619 and -0.394 | -1.08 and 0.542 | -2.85 and 0.0101 | -0.685 (inactive) and -0.146 (inactive)
5 | CO[C@H]1COC(=O)[C@H](C)NC(=O)CC=C[C@@H](C)[C@H](OC)COC(=O)CC=C[C@@H]1C | -0.956 | 0.536 (inactive) | -0.0716 | -0.161 | -0.719 | -0.705 | -0.796 | -0.25 | 1.49 | -1.85 | -0.284 | -1.4 | -0.348 | -1.86 | 1.28 | 1.71 | 0.106 | 1.62 | -0.655 | -0.885 (inactive)
6 | C=CCN(CCCC)C(=O)C1N(CCCCCCO)C(=O)C2C(C(=O)O)C3C=CC21O3 (stereo not given) | -1.52 and -1.4 | 0.0063 (inactive) and 0.131 (inactive) | -0.555 and -0.323 | -0.222 and -0.185 | 0.913 and 0.938 | -0.809 and 0.159 | 0.861 and 0.0304 | -0.243 and -0.577 | -1.56 and -3.19 | -2.11 and -0.791 | -1.27 and 0.826 | -0.618 and -0.472 | -0.725 and -0.445 | -0.574 and -1.65 | -1.74 and -2.89 | -1.97 and -2.02 | -0.242 and 0.214 | -2.3 and -2.2 | 0.483 and -1.28 | 0.314 (inactive) and 0.488 (inactive)
7 | CC(CO)N1C(=O)[C@@H]2C3C(=O)OCCC=C[C@H]3OC23C=CCN(Cn2nnc4ccccc42)C(=O)[C@@H]13 (stereo not given in full) | -0.169 and 0.923 | 0.318 (inactive) and 0.418 (inactive) | -0.374 and -0.15 | -0.14 and -0.0191 | 0.939 and 0.856 | 0.342 and -0.478 | 0.102 and 0.397 | -0.821 and -0.291 | -2.19 and 0.0479 | -0.221 and -0.0699 | 0.398 and 1.77 | -0.66 and 0.136 | -0.244 and -0.0494 | -0.332 and -0.0118 | -0.93 and 0.345 | -1.31 and -0.224 | -0.469 and -0.766 | -1.34 and 0.247 | -0.711 and -0.23 | 0.0511 (inactive) and 0.399 (inactive)
8 | C=C[C@@H](OC)[C@H](O)c1ccc(O)c(F)c1 | -0.131 and 0.529 | 1.31 (inactive) and -0.643 (inactive) | -0.502 and -0.544 | -0.266 and -0.254 | 0.881 and -0.182 | -0.385 and -0.626 | 1.24 and -1.16 | -0.697 and -1.48 | -0.952 and -0.984 | -0.904 and -1.04 | -0.709 and -0.462 | -0.912 and -1.26 | -0.746 and -0.838 | -1.11 and -0.58 | -1.18 and -0.404 | -1.39 and 0.0341 | -0.329 and 0.662 | -1.7 and -0.947 | -0.303 and -0.223 | -0.981 (inactive) and -1.3 (inactive)
9 | CC(CO)N1C(=O)[C@@H]2C3C(=O)OCCC=C[C@H]3OC23C=CCN(Cc2ccccc2)C(=O)[C@@H]13 (stereo not given in full) | -0.561 and -0.652 | 0.0931 (inactive) and -0.171 (inactive) | -0.207 and -0.136 | -0.174 and -0.133 | 0.84 and 0.944 | -0.205 and 0.481 | 0.716 and 0.0818 | -0.0818 and -0.239 | -0.927 and -0.898 | -1.3 and -1.38 | -0.814 and -1.05 | -0.716 and -0.415 | 0.275 and -0.855 | -1.73 and -0.886 | -0.972 and -1.08 | -0.995 and -0.746 | 0.739 and 0.735 | -1.17 and -0.88 | -1.16 and -0.612 | -0.965 (inactive) and -0.875 (inactive)
